Data: paper PMC7862700, “An all-to-all approach to the identification of sequence-specific readers for epigenetic DNA modifications on cytosine”

Experiments:
Test in all cases: DAPPL (digital affinity profiling via proximity ligation, sequencing); 10 mM Tris-HCl pH 7.5, 50 mM NaCl, 1 mM DTT, 4% glycerol, room temperature, 30 min; GST-TFs on glutathione beads, 16-mer random dsDNA library, 0.1% formaldehyde crosslink after washing; high values mean tight binding
FEV = biological target: T1, FEV (Homo sapiens, UniProt Q99581 1-238); details: protein: recombinant; tags: N-terminal GST; dsDNA, one strand shown
T1 sequence: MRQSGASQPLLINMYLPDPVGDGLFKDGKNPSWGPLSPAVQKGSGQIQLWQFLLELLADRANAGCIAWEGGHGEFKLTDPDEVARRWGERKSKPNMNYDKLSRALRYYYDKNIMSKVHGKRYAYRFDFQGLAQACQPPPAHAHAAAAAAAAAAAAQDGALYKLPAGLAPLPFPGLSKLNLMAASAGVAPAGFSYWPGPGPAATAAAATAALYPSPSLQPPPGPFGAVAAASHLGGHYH
Method in brief: (§1)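 Each value of binding signal is a hexamer's read frequency for a factor divided by the same hexamer's frequency in the tag-only sample. Barcoded, bead-captured GST fusions of human transcription factors made in yeast were pooled with that sample and incubated with 200 nmole of a random double-stranded 16-mer DNA library in Tris/NaCl/DTT/glycerol buffer at room temperature for 30 min. Washing, 0.1% formaldehyde crosslinking, proximity ligation, PCR and Illumina NextSeq500 sequencing followed.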

ETV5 = ETV5 (Homo sapiens, UniProt P41161 1-510); details: protein: recombinant; tags: N-terminal GST; dsDNA, one strand shown
Method in brief: as §1

HSF1 = HSF1 (Homo sapiens, UniProt Q00613 1-529); details: protein: recombinant; tags: N-terminal GST; chain copies: 3; dsDNA, one strand shown
Method in brief: as §1

SPIC = biological target: T2, SPIC (Homo sapiens, UniProt Q8N5J4 1-248); details: protein: recombinant; tags: N-terminal GST; dsDNA, one strand shown
T2 sequence: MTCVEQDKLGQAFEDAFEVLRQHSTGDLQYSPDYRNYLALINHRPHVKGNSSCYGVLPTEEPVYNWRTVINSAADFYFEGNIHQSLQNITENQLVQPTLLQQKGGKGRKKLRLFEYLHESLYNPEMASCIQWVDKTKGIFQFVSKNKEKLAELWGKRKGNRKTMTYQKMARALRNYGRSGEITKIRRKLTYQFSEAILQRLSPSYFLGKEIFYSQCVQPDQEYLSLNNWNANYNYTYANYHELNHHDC
Method in brief: as §1

ELF4 = ELF4 (Homo sapiens, UniProt Q99607 1-663); details: protein: recombinant; tags: N-terminal GST; dsDNA, one strand shown
Method in brief: as §1

ELK4 = biological target: T3, ELK4 (Homo sapiens, UniProt P28324-2 1-405); details: protein: recombinant; tags: N-terminal GST; dsDNA, one strand shown
T3 sequence: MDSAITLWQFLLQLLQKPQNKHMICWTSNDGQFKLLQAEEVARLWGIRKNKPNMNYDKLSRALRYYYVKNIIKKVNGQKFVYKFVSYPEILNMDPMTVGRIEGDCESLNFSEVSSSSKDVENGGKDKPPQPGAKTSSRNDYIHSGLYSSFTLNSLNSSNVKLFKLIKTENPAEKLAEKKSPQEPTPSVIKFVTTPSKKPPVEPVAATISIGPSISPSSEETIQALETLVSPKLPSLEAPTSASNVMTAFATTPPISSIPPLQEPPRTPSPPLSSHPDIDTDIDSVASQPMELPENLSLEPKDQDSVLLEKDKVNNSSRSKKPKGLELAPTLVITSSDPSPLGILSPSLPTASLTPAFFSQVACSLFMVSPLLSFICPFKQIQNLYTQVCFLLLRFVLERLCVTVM
Method in brief: as §1

ETV2 = biological target: T4, ETV2 (Homo sapiens, UniProt O00321 1-342); details: protein: recombinant; tags: N-terminal GST; dsDNA, one strand shown
T4 sequence: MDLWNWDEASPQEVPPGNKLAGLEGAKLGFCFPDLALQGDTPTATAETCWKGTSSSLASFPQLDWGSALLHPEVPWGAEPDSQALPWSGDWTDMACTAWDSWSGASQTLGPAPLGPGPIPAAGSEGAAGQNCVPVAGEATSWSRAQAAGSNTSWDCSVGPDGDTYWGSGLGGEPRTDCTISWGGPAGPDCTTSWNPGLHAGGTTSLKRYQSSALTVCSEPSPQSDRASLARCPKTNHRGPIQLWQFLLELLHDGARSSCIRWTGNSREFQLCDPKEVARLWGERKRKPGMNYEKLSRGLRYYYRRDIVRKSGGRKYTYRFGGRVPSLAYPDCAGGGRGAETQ
Method in brief: as §1

ELF3 = biological target: T5, ELF3 (Homo sapiens, UniProt P78545 1-371); details: protein: recombinant; tags: N-terminal GST; dsDNA, one strand shown
T5 sequence: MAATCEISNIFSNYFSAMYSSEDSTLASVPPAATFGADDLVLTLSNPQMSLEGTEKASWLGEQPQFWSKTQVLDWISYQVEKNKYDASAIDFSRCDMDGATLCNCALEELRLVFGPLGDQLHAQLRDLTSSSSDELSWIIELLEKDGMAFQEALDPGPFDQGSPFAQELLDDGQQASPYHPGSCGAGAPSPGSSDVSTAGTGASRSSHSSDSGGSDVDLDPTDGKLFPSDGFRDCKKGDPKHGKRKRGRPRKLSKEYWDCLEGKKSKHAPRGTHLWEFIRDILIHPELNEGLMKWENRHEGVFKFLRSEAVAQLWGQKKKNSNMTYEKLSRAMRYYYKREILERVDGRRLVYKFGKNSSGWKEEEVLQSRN
Method in brief: as §1

CRX = CRX (Homo sapiens, UniProt O43186 1-299); details: protein: recombinant; tags: N-terminal GST; dsDNA, one strand shown
Method in brief: as §1

ETV1 = ETV1 (Homo sapiens, UniProt P50549 1-477); details: protein: recombinant; tags: N-terminal GST; dsDNA, one strand shown
Method in brief: as §1

ERF = biological target: T6, ERF (Homo sapiens, UniProt P50548 1-548); details: protein: recombinant; tags: N-terminal GST; dsDNA, one strand shown
T6 sequence: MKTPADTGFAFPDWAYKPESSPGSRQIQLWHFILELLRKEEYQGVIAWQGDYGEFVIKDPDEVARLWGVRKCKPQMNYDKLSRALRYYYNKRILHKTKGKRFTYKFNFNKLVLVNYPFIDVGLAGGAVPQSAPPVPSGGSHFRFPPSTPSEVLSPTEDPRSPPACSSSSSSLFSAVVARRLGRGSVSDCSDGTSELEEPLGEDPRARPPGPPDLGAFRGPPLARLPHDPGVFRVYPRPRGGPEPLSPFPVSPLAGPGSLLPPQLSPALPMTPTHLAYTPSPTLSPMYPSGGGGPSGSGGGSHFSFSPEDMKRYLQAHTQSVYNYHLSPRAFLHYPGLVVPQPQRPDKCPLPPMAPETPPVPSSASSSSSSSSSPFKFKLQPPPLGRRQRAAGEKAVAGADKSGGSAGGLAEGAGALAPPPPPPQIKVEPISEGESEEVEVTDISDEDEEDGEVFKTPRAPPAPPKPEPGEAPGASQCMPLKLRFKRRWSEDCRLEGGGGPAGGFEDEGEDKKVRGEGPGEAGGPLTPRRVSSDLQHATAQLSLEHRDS
Method in brief: as §1

ETV3L = biological target: T7, ETV3L (Homo sapiens, UniProt Q6ZN32 1-361); details: protein: recombinant; tags: N-terminal GST; dsDNA, one strand shown
T7 sequence: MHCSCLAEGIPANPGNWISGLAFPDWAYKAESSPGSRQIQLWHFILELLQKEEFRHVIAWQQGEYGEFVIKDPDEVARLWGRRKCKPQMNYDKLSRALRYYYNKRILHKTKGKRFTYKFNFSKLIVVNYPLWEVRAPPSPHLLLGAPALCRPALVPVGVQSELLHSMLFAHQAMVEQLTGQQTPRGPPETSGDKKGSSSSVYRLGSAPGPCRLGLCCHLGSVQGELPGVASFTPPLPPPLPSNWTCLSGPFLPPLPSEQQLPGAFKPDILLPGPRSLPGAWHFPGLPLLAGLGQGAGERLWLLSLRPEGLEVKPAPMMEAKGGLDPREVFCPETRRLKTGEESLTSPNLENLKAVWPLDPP
Method in brief: as §1

ETS2 = biological target: T8, ETS2 (Homo sapiens, UniProt P15036 1-469); details: protein: recombinant; tags: N-terminal GST; dsDNA, one strand shown
T8 sequence: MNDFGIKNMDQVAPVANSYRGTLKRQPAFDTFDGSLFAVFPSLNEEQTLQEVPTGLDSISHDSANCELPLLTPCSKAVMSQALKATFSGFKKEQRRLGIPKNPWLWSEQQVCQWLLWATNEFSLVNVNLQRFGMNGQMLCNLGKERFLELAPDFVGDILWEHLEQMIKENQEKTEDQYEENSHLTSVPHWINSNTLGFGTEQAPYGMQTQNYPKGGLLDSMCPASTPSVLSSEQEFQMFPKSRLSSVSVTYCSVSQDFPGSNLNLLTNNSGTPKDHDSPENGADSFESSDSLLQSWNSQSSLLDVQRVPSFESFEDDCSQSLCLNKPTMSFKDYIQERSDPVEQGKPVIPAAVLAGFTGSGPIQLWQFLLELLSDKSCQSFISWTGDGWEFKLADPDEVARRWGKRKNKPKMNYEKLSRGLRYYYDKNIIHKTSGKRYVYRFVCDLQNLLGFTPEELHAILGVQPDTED
Method in brief: as §1

SPDEF = biological target: T9, SPDEF (Homo sapiens, UniProt O95238 1-335); details: protein: recombinant; tags: N-terminal GST; dsDNA, one strand shown
T9 sequence: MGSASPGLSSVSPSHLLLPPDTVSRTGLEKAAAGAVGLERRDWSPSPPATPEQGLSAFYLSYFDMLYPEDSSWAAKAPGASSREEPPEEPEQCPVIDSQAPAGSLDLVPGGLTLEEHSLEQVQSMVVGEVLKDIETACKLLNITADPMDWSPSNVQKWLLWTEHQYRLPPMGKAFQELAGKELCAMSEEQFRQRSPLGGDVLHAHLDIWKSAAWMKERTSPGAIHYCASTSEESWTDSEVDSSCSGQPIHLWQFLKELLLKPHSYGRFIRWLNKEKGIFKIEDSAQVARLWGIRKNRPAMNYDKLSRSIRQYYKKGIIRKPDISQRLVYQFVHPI
Method in brief: as §1

ETV7 = biological target: T10, ETV7 (Homo sapiens, UniProt Q9Y603 1-341); details: protein: recombinant; tags: N-terminal GST; dsDNA, one strand shown
T10 sequence: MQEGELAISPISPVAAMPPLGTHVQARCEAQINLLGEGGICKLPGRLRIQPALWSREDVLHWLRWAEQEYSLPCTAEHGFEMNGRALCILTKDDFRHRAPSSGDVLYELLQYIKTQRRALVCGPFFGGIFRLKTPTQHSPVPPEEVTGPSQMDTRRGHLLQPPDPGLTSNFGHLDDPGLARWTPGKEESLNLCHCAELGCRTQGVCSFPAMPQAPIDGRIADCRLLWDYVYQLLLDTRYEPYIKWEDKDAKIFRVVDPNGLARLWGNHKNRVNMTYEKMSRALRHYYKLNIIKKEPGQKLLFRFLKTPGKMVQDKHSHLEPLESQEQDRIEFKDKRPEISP
Method in brief: as §1

ELF5 = biological target: T11, ELF5 (Homo sapiens, UniProt Q9UKW6-2 1-255); details: protein: recombinant; tags: N-terminal GST; dsDNA, one strand shown
T11 sequence: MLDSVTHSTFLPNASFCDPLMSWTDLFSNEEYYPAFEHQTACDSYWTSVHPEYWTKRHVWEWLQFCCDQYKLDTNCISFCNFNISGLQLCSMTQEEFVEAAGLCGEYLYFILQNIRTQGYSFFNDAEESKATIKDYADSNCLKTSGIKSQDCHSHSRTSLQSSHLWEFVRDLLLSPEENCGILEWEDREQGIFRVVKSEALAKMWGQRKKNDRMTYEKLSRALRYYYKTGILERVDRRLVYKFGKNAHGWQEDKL
Method in brief: as §1

ETV3 = biological target: T12, ETV3 (Homo sapiens, UniProt P41162-2 1-143); details: protein: recombinant; tags: N-terminal GST; dsDNA, one strand shown
T12 sequence: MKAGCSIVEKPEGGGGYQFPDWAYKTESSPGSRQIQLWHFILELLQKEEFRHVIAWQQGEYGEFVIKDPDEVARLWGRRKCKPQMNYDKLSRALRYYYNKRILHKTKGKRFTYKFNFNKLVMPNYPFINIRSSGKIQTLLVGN
Method in brief: as §1

ETV6 = ETV6 (Homo sapiens, UniProt P41212 1-452); details: protein: recombinant; tags: N-terminal GST; dsDNA, one strand shown
Method in brief: as §1

Sequence of ELF4 (Q99607 whole entry): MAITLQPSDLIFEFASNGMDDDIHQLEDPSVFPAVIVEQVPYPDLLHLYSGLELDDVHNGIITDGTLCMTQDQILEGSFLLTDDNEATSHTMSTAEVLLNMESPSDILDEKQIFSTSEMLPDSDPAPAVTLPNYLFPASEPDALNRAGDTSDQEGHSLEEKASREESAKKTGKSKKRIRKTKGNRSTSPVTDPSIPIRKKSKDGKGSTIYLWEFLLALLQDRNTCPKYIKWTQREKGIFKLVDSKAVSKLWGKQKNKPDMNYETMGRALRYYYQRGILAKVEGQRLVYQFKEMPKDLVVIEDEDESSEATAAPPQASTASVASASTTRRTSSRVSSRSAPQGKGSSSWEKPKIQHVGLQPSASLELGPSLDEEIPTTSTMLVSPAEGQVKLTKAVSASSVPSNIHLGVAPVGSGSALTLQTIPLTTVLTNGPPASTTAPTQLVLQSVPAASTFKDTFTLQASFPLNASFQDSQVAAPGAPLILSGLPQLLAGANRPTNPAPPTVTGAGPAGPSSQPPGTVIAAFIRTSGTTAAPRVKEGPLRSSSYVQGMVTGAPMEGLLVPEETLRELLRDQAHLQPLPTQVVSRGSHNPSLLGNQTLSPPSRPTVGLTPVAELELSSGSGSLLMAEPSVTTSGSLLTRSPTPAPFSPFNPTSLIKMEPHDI
Sequence of ETV5 (P41161 whole entry): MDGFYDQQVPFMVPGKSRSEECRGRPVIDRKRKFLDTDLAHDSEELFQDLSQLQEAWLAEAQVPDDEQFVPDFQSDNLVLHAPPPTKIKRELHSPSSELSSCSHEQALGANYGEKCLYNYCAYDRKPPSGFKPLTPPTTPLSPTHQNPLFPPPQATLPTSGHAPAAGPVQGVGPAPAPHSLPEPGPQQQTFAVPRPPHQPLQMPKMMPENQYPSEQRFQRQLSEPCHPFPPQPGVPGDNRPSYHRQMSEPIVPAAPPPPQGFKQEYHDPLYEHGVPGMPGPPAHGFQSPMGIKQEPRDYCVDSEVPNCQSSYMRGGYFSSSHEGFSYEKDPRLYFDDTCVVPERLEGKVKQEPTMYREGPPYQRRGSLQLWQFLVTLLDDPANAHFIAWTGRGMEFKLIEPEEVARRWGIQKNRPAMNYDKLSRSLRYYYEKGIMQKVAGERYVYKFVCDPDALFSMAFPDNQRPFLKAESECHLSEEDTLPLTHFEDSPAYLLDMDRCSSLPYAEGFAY
Sequence of CRX (O43186 whole entry): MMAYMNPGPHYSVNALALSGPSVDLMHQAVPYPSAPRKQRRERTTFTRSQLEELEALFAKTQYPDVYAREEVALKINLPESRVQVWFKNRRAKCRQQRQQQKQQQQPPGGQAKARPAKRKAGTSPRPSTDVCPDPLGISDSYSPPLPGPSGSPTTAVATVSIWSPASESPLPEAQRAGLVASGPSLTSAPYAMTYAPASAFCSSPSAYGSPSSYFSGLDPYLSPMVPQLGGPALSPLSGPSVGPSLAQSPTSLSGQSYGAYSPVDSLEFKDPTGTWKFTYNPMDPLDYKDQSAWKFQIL
Sequence of ETV6 (P41212 whole entry): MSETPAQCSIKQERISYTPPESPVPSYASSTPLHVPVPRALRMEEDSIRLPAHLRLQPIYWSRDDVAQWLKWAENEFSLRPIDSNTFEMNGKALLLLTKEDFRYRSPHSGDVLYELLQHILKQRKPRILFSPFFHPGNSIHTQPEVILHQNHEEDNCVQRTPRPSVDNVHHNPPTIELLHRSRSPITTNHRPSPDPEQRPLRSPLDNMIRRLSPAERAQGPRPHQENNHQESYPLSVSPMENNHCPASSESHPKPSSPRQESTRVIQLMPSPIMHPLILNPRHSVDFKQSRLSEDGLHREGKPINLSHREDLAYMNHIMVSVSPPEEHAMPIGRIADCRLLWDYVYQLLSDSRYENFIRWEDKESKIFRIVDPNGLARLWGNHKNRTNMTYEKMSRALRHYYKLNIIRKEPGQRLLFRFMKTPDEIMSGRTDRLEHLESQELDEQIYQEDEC
Sequence of ETV1 (P50549 whole entry): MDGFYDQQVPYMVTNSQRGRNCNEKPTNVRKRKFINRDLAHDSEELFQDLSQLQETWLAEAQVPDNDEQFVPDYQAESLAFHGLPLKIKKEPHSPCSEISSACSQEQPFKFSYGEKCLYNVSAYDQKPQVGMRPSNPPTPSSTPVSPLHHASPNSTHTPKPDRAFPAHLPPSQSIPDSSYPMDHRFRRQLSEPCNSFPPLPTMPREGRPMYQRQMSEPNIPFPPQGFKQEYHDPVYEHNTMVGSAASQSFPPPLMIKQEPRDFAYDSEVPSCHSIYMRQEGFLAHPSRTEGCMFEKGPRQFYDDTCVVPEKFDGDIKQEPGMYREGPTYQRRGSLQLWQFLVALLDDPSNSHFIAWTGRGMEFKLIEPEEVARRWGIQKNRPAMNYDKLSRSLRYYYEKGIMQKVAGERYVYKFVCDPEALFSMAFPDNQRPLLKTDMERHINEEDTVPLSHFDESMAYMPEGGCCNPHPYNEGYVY
Sequence of HSF1 (Q00613 whole entry): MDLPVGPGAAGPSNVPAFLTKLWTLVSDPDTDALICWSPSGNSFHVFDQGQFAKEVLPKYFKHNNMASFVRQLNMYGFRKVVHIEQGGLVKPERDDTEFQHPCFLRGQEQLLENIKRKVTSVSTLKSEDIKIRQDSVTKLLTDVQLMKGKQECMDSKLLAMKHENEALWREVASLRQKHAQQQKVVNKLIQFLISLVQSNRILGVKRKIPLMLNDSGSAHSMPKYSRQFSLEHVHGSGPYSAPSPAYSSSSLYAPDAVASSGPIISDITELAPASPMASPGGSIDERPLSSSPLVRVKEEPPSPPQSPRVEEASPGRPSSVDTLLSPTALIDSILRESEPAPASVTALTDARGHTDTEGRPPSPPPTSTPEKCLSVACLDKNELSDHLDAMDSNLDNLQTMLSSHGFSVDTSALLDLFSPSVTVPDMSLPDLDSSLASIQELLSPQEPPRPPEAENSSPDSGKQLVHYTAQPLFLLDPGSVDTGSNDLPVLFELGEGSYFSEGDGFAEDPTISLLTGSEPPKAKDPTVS

With ATCGAC the binding signal (FEV) was 1.12 fold enrichment (6-mer frequency, TF over GST control), the binding signal (ETV5) was 1.25 fold enrichment (6-mer frequency, TF over GST control) and the binding signal (HSF1) was 1.16 fold enrichment (6-mer frequency, TF over GST control). For the same sequence, the binding signal (SPIC) was 1.13 fold enrichment (6-mer frequency, TF over GST control), the binding signal (ELF4) was 1.21 fold enrichment (6-mer frequency, TF over GST control) and the binding signal (ELK4) was 1.26 fold enrichment (6-mer frequency, TF over GST control). The binding signal (ETV2) was 1.23 fold enrichment (6-mer frequency, TF over GST control), the binding signal (ELF3) was 1.14 fold enrichment (6-mer frequency, TF over GST control) and the binding signal (CRX) was 1.11 fold enrichment (6-mer frequency, TF over GST control). The binding signal (ETV1) was 1.16 fold enrichment (6-mer frequency, TF over GST control), the binding signal (ERF) was 1.1 fold enrichment (6-mer frequency, TF over GST control) and the binding signal (ETV3L) was 1.21 fold enrichment (6-mer frequency, TF over GST control). For the same sequence, the binding signal (ETS2) was 1.1 fold enrichment (6-mer frequency, TF over GST control), the binding signal (SPDEF) was 1.06 fold enrichment (6-mer frequency, TF over GST control) and the binding signal (ETV7) was 1.28 fold enrichment (6-mer frequency, TF over GST control). For the same sequence, the binding signal (ELF5) was 1.09 fold enrichment (6-mer frequency, TF over GST control), the binding signal (ETV3) was 1.25 fold enrichment (6-mer frequency, TF over GST control) and the binding signal (ETV6) was 1.21 fold enrichment (6-mer frequency, TF over GST control).
